# Measurements as given in article PMC7862700, “An all-to-all approach to the identification of sequence-specific readers for epigenetic DNA modifications on cytosine”.
# Experiments:
# Assay in all cases: DAPPL (digital affinity profiling via proximity ligation, sequencing); 10 mM Tris-HCl pH 7.5, 50 mM NaCl, 1 mM DTT, 4% glycerol, room temperature, 30 min; GST-TFs on glutathione beads, 16-mer random dsDNA library, 0.1% formaldehyde crosslink after washing; high values mean tight binding
# FLI1 = molecular target: T1, FLI1 (Homo sapiens, UniProt Q01543 1-452); details: protein: recombinant; tags: N-terminal GST; dsDNA, one strand shown
# T1 sequence: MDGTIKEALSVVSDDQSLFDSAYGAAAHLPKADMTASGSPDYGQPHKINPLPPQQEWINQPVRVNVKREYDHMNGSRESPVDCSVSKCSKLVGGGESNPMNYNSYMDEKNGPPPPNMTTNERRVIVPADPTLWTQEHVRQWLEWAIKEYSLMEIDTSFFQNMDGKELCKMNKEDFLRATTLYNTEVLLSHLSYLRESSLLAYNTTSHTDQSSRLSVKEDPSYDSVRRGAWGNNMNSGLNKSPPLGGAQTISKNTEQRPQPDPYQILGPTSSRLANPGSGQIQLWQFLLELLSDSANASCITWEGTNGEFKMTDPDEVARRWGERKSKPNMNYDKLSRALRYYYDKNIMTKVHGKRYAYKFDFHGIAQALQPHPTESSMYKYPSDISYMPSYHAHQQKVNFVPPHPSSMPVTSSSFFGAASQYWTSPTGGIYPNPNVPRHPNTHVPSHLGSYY
# In short: (§1)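 Sequencing on an Illumina NextSeq500 followed washing, crosslinking with 0.1% formaldehyde, proximity ligation (BsaI/T4 ligase, 1 h, 37 °C) and PCR amplification of pools that had been incubated for 30 min at room temperature with 200 nmole of a random double-stranded 16-mer DNA library in Tris/NaCl/DTT/glycerol buffer. Each pool held DNA-barcoded human transcription factors, expressed in yeast as GST fusions and captured on glutathione beads, plus a tag-only sample. Binding signal is a hexamer's read frequency for a factor divided by its frequency in the tag-only sample.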
# ELK1 = molecular target: T2, ELK1 (Homo sapiens, UniProt P19419 1-428); details: protein: recombinant; tags: N-terminal GST; dsDNA, one strand shown
# T2 sequence: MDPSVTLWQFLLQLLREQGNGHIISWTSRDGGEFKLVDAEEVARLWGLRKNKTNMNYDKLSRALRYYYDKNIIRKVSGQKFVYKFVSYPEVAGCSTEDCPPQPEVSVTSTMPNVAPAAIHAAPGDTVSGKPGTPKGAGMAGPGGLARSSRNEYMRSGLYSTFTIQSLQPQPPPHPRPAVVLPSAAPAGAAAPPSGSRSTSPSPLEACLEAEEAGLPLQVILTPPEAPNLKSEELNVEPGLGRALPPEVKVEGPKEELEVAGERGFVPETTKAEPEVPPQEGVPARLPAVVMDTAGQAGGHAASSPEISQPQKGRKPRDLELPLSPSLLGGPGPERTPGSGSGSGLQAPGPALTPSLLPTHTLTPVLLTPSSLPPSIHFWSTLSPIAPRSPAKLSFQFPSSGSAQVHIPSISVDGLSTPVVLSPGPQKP
# In short: as §1
# GABPA = molecular target: T3, GABPA (Homo sapiens, UniProt Q06546 1-454); details: protein: recombinant; tags: N-terminal GST; dsDNA, one strand shown
# T3 sequence: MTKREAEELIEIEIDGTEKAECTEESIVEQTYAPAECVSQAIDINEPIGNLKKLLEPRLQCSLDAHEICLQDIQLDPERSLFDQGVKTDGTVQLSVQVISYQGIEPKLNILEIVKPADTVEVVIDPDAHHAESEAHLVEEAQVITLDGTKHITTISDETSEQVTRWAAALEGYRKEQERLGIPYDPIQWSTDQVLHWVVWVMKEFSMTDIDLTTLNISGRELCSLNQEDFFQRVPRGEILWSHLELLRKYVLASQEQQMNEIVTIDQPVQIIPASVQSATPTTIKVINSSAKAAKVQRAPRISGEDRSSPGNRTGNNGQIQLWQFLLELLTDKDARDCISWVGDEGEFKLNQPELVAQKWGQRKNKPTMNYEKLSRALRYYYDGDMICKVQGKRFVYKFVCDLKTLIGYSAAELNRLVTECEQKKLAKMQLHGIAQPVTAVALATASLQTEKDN
# In short: as §1
# ERG = molecular target: T4, ERG (Homo sapiens, UniProt P11308 1-479); details: protein: recombinant; tags: N-terminal GST; dsDNA, one strand shown
# T4 sequence: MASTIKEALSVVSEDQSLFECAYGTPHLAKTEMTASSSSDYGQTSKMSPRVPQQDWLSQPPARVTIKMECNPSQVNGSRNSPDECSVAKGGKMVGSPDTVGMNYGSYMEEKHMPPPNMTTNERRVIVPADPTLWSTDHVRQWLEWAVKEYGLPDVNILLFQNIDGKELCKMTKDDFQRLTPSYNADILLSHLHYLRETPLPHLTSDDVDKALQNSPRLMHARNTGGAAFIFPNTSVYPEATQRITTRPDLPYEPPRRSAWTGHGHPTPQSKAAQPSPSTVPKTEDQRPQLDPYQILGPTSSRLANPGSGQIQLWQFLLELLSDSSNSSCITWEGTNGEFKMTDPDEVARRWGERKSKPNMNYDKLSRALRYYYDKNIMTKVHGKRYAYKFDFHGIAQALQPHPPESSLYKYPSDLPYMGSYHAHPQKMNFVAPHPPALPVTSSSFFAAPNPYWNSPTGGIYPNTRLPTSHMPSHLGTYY
# In short: as §1
# ELF1 = ELF1 (Homo sapiens, UniProt P32519 1-619); details: protein: recombinant; tags: N-terminal GST; dsDNA, one strand shown
# In short: as §1
# EHF = molecular target: T5, EHF (Homo sapiens, UniProt Q9NZC4 1-300); details: protein: recombinant; tags: N-terminal GST; dsDNA, one strand shown
# T5 sequence: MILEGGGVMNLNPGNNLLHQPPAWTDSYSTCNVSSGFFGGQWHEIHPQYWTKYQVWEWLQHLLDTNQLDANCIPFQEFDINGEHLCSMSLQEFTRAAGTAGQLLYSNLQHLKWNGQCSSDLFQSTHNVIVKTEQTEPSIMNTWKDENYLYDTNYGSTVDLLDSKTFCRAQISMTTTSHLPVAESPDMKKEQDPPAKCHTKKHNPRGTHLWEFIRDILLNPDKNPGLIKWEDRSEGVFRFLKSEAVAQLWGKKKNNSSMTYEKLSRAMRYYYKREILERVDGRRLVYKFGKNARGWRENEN
# In short: as §1
# SPI1 = SPI1 (Homo sapiens, UniProt P17947 1-270); details: protein: recombinant; tags: N-terminal GST; dsDNA, one strand shown
# In short: as §1
# SPIB = SPIB (Homo sapiens, UniProt Q01892 1-262); details: protein: recombinant; tags: N-terminal GST; dsDNA, one strand shown
# In short: as §1
# ELK3 = molecular target: T6, ELK3 (Homo sapiens, UniProt P41970 1-407); details: protein: recombinant; tags: N-terminal GST; dsDNA, one strand shown
# T6 sequence: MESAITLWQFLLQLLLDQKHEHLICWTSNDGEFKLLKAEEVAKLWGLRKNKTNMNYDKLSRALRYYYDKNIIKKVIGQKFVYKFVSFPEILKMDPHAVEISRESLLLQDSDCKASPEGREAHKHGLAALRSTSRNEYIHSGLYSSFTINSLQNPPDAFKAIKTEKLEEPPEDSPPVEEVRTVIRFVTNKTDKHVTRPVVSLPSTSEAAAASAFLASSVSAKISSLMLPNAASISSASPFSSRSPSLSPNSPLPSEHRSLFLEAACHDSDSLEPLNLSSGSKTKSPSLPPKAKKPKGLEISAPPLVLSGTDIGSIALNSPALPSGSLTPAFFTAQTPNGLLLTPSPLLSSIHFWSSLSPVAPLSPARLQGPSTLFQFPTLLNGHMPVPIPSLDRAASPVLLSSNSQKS
# In short: as §1
# FEV = molecular target: T7, FEV (Homo sapiens, UniProt Q99581 1-238); details: protein: recombinant; tags: N-terminal GST; dsDNA, one strand shown
# T7 sequence: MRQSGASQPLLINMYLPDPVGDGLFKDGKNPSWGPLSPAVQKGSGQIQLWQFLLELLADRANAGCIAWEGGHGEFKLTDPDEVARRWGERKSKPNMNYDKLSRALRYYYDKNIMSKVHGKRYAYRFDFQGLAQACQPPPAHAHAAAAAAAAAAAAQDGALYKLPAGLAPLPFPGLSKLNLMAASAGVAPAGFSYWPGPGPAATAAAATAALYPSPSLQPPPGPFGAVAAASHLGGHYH
# In short: as §1
# ETV5 = ETV5 (Homo sapiens, UniProt P41161 1-510); details: protein: recombinant; tags: N-terminal GST; dsDNA, one strand shown
# In short: as §1
# HSF1 = HSF1 (Homo sapiens, UniProt Q00613 1-529); details: protein: recombinant; tags: N-terminal GST; chain copies: 3; dsDNA, one strand shown
# In short: as §1
# SPIC = molecular target: T8, SPIC (Homo sapiens, UniProt Q8N5J4 1-248); details: protein: recombinant; tags: N-terminal GST; dsDNA, one strand shown
# T8 sequence: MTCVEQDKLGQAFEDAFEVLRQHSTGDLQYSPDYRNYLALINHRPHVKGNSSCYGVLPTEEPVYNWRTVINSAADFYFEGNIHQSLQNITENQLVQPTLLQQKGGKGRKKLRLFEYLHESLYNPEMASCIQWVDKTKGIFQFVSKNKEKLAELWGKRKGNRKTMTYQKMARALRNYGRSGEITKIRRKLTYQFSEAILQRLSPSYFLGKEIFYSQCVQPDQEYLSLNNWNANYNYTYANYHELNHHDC
# In short: as §1
# ELF4 = ELF4 (Homo sapiens, UniProt Q99607 1-663); details: protein: recombinant; tags: N-terminal GST; dsDNA, one strand shown
# In short: as §1
# ELK4 = molecular target: T9, ELK4 (Homo sapiens, UniProt P28324-2 1-405); details: protein: recombinant; tags: N-terminal GST; dsDNA, one strand shown
# T9 sequence: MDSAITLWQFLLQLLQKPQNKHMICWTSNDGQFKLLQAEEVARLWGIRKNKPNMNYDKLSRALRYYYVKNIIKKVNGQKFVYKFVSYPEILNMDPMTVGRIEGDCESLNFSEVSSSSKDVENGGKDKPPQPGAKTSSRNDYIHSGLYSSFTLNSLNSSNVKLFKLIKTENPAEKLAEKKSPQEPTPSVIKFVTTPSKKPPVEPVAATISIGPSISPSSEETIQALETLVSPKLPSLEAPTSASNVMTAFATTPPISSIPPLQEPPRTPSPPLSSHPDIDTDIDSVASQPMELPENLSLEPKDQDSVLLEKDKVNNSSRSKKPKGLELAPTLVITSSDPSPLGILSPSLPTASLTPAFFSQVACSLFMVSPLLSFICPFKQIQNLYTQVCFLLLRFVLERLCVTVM
# In short: as §1
# ETV2 = molecular target: T10, ETV2 (Homo sapiens, UniProt O00321 1-342); details: protein: recombinant; tags: N-terminal GST; dsDNA, one strand shown
# T10 sequence: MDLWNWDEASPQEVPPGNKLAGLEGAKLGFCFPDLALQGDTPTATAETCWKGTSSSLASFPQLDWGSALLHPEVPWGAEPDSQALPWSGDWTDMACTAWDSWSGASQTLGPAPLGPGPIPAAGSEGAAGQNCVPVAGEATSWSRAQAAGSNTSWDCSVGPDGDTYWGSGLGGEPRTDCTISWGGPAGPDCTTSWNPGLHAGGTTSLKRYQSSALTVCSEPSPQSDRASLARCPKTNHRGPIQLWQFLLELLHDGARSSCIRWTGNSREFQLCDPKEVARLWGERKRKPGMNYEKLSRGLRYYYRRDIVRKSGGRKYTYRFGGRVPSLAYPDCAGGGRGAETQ
# In short: as §1
# ELF3 = molecular target: T11, ELF3 (Homo sapiens, UniProt P78545 1-371); details: protein: recombinant; tags: N-terminal GST; dsDNA, one strand shown
# T11 sequence: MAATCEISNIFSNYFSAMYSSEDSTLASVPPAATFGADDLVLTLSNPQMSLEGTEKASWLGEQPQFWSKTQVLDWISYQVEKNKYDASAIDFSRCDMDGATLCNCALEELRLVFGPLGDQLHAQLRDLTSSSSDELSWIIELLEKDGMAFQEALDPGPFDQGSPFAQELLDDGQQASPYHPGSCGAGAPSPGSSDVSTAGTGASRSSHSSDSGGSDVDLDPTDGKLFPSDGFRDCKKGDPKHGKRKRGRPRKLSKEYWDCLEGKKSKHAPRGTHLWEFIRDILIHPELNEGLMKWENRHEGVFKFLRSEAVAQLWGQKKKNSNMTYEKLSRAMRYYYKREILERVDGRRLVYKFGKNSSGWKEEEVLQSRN
# In short: as §1
# CRX = CRX (Homo sapiens, UniProt O43186 1-299); details: protein: recombinant; tags: N-terminal GST; dsDNA, one strand shown
# In short: as §1
# ETV1 = ETV1 (Homo sapiens, UniProt P50549 1-477); details: protein: recombinant; tags: N-terminal GST; dsDNA, one strand shown
# In short: as §1
# ELF4, sequence (Q99607 whole entry): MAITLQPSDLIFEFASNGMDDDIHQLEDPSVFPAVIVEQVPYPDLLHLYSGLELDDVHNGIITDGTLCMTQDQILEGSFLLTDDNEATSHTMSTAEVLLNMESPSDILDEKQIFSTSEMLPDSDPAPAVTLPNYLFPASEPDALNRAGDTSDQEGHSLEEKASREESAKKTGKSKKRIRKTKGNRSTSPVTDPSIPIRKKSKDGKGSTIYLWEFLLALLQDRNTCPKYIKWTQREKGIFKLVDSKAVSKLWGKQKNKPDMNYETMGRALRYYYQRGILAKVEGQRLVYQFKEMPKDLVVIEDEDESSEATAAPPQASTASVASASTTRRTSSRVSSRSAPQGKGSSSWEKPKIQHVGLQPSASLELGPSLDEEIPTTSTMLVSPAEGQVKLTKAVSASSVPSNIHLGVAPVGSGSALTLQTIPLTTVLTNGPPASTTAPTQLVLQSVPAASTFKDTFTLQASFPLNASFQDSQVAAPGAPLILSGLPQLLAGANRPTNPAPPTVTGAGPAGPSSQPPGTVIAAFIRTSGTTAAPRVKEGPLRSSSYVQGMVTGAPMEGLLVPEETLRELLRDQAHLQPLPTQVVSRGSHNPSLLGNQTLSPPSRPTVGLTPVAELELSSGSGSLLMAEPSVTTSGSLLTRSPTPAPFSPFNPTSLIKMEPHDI
# ETV5, sequence (P41161 whole entry): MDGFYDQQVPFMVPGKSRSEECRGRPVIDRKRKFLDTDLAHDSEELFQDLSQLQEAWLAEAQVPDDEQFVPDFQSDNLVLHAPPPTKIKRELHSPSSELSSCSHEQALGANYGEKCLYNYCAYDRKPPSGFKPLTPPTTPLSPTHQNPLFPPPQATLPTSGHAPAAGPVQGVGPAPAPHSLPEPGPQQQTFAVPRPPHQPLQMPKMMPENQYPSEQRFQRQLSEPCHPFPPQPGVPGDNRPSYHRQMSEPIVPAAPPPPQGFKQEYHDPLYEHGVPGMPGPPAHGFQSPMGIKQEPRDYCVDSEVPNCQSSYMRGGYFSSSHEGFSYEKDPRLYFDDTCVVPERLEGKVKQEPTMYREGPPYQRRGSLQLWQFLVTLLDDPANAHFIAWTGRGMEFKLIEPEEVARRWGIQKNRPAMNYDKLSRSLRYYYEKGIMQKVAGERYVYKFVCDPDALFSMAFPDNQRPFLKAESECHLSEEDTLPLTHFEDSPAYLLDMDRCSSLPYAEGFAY
# CRX, sequence (O43186 whole entry): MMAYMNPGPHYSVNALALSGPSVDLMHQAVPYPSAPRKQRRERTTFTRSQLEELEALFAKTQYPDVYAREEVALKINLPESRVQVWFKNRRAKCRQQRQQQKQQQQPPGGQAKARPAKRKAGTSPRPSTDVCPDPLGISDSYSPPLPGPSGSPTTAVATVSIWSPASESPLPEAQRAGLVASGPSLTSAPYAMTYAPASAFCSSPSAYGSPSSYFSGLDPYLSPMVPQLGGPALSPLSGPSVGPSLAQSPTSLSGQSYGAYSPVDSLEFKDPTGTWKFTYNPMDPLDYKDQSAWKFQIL
# ETV1, sequence (P50549 whole entry): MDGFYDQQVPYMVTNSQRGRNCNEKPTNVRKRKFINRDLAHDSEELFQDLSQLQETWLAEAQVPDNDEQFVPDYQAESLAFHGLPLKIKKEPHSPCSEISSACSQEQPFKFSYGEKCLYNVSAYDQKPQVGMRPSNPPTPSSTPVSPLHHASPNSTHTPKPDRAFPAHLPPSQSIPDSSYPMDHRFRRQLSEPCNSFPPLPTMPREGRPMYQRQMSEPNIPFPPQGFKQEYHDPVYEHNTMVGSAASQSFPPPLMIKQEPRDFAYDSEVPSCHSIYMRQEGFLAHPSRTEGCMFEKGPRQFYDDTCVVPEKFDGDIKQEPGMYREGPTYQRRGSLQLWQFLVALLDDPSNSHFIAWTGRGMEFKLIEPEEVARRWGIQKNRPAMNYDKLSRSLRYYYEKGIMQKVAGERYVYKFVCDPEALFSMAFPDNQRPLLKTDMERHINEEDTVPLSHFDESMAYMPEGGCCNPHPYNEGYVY
# SPIB, sequence (Q01892 whole entry): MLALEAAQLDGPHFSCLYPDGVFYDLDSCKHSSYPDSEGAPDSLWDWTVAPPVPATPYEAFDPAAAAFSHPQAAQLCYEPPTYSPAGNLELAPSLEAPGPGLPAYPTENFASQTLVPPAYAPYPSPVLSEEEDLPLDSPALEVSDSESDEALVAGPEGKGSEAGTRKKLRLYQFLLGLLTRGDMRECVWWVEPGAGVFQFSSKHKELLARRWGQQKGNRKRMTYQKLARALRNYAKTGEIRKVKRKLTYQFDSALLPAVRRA
# ELF1, sequence (P32519 whole entry): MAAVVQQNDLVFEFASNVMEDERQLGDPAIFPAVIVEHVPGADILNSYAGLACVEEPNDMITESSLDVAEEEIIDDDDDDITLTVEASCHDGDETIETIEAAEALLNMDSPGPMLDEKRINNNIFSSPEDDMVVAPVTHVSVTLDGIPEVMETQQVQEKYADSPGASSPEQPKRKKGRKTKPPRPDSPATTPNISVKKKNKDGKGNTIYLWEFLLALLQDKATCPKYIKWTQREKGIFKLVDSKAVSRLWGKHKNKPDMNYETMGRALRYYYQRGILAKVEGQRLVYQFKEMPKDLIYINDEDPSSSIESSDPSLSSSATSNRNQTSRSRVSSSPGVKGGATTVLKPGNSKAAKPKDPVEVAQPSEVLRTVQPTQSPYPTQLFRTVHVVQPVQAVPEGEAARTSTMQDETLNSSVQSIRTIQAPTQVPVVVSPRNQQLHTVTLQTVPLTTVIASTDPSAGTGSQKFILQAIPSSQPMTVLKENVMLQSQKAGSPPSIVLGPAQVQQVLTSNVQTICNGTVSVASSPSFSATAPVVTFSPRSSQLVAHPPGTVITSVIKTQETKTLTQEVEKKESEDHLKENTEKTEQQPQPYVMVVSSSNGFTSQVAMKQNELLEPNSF
# HSF1, sequence (Q00613 whole entry): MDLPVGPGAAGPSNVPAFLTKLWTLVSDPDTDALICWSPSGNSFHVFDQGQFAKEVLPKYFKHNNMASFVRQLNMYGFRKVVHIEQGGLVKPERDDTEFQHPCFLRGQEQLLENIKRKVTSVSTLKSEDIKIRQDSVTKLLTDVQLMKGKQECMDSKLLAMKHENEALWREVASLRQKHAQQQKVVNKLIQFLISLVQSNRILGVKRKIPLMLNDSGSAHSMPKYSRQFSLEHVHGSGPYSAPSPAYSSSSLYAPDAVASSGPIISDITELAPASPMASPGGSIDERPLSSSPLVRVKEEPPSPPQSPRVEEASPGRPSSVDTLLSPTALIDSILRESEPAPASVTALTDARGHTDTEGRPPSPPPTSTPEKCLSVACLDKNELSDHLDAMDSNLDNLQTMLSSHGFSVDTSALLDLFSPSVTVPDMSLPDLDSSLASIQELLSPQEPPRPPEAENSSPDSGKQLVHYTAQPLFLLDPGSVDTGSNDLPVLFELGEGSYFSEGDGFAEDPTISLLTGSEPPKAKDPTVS
sequence,measurement,setting,value
TGGCTC,binding signal,FLI1,"1.4 fold enrichment (6-mer frequency, TF over GST control)"
same,binding signal,ELK1,"1.43 fold enrichment (6-mer frequency, TF over GST control)"
same,binding signal,GABPA,"1.47 fold enrichment (6-mer frequency, TF over GST control)"
same,binding signal,ERG,"1.43 fold enrichment (6-mer frequency, TF over GST control)"
same,binding signal,ELF1,"1.46 fold enrichment (6-mer frequency, TF over GST control)"
same,binding signal,EHF,"1.34 fold enrichment (6-mer frequency, TF over GST control)"
same,binding signal,SPI1,"1.16 fold enrichment (6-mer frequency, TF over GST control)"
same,binding signal,SPIB,"1.39 fold enrichment (6-mer frequency, TF over GST control)"
same,binding signal,ELK3,"1.3 fold enrichment (6-mer frequency, TF over GST control)"
same,binding signal,FEV,"1.39 fold enrichment (6-mer frequency, TF over GST control)"
same,binding signal,ETV5,"1.3 fold enrichment (6-mer frequency, TF over GST control)"
same,binding signal,HSF1,"1.36 fold enrichment (6-mer frequency, TF over GST control)"
same,binding signal,SPIC,"1.46 fold enrichment (6-mer frequency, TF over GST control)"
same,binding signal,ELF4,"1.35 fold enrichment (6-mer frequency, TF over GST control)"
same,binding signal,ELK4,"1.5 fold enrichment (6-mer frequency, TF over GST control)"
same,binding signal,ETV2,"1.61 fold enrichment (6-mer frequency, TF over GST control)"
same,binding signal,ELF3,"1.44 fold enrichment (6-mer frequency, TF over GST control)"
same,binding signal,CRX,"1.3 fold enrichment (6-mer frequency, TF over GST control)"
same,binding signal,ETV1,"1.42 fold enrichment (6-mer frequency, TF over GST control)"
